Among the data in PubChem BioAssay are composite z-score, composite Z-score and z-score values, retold here.

In one assay the target is Albumin (Bos taurus) (UniProt P02769). The experiment in a line: compounds binding labelled BSA control protein – biochemical, small-molecule microarray, Alexa647 label, 635/667 nm fluorescence, artefact control for SMM control protein annotation, profiling panel (AID 1118).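 Note: score merges 667 nm emission intensity and signal-to-noise per printed compound spot.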 The conditions noted are these: BSA-A647 binding, fluorescence 635 nm, higher = more signal.
Assay [1] is described as follows: probe aXIP binding to arrayed compounds – biochemical, NeuroSMM set, 635/667 nm fluorescence, primary screen (AID 1119).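 Note: probe is the protein aXip251-270 applied at 1 µg/mL to compound-printed slides; binding of probe to printed compounds measured as 667 nm fluorescence plus signal to noise.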 The conditions noted are these: small-molecule microarray, higher = more signal, called active from +8 up or from −8 down.
The nature of assay [2]: probe aNOTCH3 binding on compound microarray – biochemical, small-molecule microarray, 635/667 nm fluorescence, primary screen (AID 1120).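 Note: probe is a biotin-tagged antibody raised against NOTCH3 rather than NOTCH3 protein; score merges spot fluorescence near 667 nm with spot signal to noise.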 Conditions: higher = more signal.
A short description of assay [3]: probe aNOTCH2 binding on compound microarray – biochemical, small-molecule microarray, 635/667 nm fluorescence, primary screen (AID 1121).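 Note: score merges feature fluorescence read at 667 nm with its signal to noise.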 The conditions noted are these: higher = more signal.
Assay [4] deals with Carbonic anhydrase 2 (Homo sapiens) (UniProt P00918). Briefly: compounds binding carbonic anhydrase 2 – biochemical, small-molecule microarray, Alexa647-labelled CAII, profiling panel (AID 1122). Conditions: CAII-A647 binding fluorescence, higher = more signal.
Assay [5] can be described thus: COS7 lysate on small-molecule microarray, probe aHis, 635 nm (AID 1123).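 Note: z-score combines 667nm fluorescence intensity with signal-to-noise per printed compound spot.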 Conditions: COS7 cell lysate, fluorescence, higher = more signal.
The nature of assay [6]: probe aLAP1 signal on lysate-treated microarray – cell lysate, small-molecule microarray, COS7 lysate, primary screen (AID 1124).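 Note: lysate comes from COS7 cells expressing LAP1 and is applied at 0.3 µg/mL; score merges spot fluorescence near 667 nm with signal-to-noise over triplicate slides.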 The conditions noted are these: probe aLAP1, fluorescence, higher = more signal.
Another assay has as its system Sam68 (KHDRBS1). The experiment in a line: compounds binding KHDRBS1 protein – biochemical, small-molecule microarray, 635 nm fluorescence, primary screen (AID 1125).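 Note: score merges 667 nm channel intensity with signal to noise over triplicate slides.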 Conditions: higher = more signal.
Assay [7] deals with Chordin-like protein 2 (CHRDL2). Briefly: compounds binding chordin-like 2 – biochemical, small-molecule microarray, 635 nm fluorescence, primary screen (AID 1126).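 Note: printed compound slides probed with Chrdl2 protein at 4 µg/mL for 1 h at 4 C; score merges 667 nm emission intensity with signal to noise over three replicate slides.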 The conditions noted are these: fluorescence 635 nm, higher = more signal.
Assay [8] deals with Concanavalin-A (Canavalia ensiformis) (UniProt P02866). Briefly: compounds binding concanavalin A lectin – biochemical, small-molecule microarray, Alexa647 label, 635 nm, artefact control for SMM control protein annotation, primary screen (AID 1127).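 Note: z combines 667 nm emission intensity with signal-to-noise across three replicate slides.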 Conditions: ConA-A647 binding fluorescence, higher = more signal.
Assay [9] is described as follows: compounds binding Alexa647 anti-His antibody – biochemical, small-molecule microarray, 635 nm fluorescence, artefact control for SMM control protein annotation, primary screen (AID 1128).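 Note: score merges feature fluorescence with signal-to-noise for each printed compound spot.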 Conditions: higher = more signal.
Assay [10] concerns Human papillomavirus type 1a E7 protein (residues 1-88). Briefly: HPV1a E7 small-molecule binders, primary screen, biochemical, small-molecule microarray, residues 1-88, 635 nm (AID 1129). Conditions: small-molecule microarray binding, fluorescence 635 nm; higher = more signal.
For assay [11], the target named is Focal adhesion kinase 1 (Homo sapiens) (UniProt Q05397). The experiment in a line: PTK2 protein binding on printed compound slides – biochemical, small-molecule microarray, 635/667 nm fluorescence, BSA, DTT, primary screen (AID 1130).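 Note: composite of spot emission at 667 nm and signal to noise over triplicate slides.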 Conditions: 635 nm fluorescence, higher = more signal.
The subject of assay [12] is Fibrinogen (Alexa647-labelled). Briefly: Alexa647-fibrinogen binding to printed small molecules – biochemical, small-molecule microarray, 635/667 nm fluorescence, artefact control for SMM control-protein annotation, profiling panel (AID 1131).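 Note: z-score merges 667 nm fluorescence with per-spot signal-to-noise over triplicate slides.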 The conditions noted are these: fibrinogen-A647 binding fluorescence, higher = more signal.
Assay [13] addresses Follistatin (Homo sapiens) (UniProt P19883). Briefly: FST protein binding to printed compounds – biochemical, small-molecule microarray, 635/667 nm fluorescence, primary screen (AID 1132). The conditions noted are these: 635 nm fluorescence, higher = more signal.
In assay [14] the target is Fibroblast growth factor 2 (Homo sapiens) (UniProt P09038). Briefly: basic fibroblast growth factor binding to printed compounds – biochemical, small-molecule microarray, 635/667 nm fluorescence, primary screen (AID 1133). Conditions: FGF2, fluorescence 635/667, higher = more signal.
Assay [15] can be described thus: JC-1 mitochondrial potential readout, lung cancer cells – cell-based, A549, JC-1 fluorescence, basal, 24 h, 100 nL, profiling panel (AID 1138).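 Note: A549 lung adenocarcinoma cells under basal conditions with no added stimulus; test concentration not given here.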 Conditions: higher = more signal.
A further assay concerns Lefty1. Briefly: Lefty1 protein binding to printed compounds – biochemical, small-molecule microarray, 635/667 nm fluorescence, primary screen (AID 1139). The conditions noted are these: fluorescence 635/667, higher = more signal.
The test system of assay [16] is wheat germ agglutinin (Triticum aestivum), Alexa647-labelled. The experiment in a line: Alexa647-WGA lectin binding to printed small molecules – biochemical, small-molecule microarray, 635/667 nm fluorescence, artefact control for SMM control-protein annotation, profiling panel (AID 1140).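 Note: score merges 667 nm feature emission with signal to noise over triplicate slides.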 Conditions: WGA-A647 binding, 635 nm fluorescence, higher = more signal.
Assay [17] has as its target Luciferin 4-monooxygenase (Photinus pyralis) (UniProt P08659). The experiment in a line: inhibition of purified Photinus pyralis luciferase – biochemical, luminescence, purified enzyme, 2006 set, primary screen (AID 1141).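 Note: cell-free assay with purified firefly luciferase at 100 ng per well in PBS; test concentration not given here.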 The conditions noted are these: purified firefly luciferase, SteadyGlo luminescence, 30 min; higher = more signal, called active from +8 up or from −8 down.

The source made the active and inactive calls.

Chain of Follistatin (Homo sapiens) (P19883 whole entry, looked up): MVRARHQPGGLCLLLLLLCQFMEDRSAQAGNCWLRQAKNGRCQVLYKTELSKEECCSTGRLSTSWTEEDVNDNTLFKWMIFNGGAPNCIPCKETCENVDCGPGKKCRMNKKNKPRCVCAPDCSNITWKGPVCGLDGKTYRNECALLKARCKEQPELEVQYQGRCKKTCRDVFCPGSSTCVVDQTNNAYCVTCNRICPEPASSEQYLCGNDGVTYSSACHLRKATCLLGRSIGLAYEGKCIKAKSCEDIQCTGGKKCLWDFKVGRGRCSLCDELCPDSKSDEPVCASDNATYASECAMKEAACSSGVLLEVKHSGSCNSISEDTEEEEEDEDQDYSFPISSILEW
Chain of Concanavalin-A (Canavalia ensiformis) (P02866 whole entry, looked up): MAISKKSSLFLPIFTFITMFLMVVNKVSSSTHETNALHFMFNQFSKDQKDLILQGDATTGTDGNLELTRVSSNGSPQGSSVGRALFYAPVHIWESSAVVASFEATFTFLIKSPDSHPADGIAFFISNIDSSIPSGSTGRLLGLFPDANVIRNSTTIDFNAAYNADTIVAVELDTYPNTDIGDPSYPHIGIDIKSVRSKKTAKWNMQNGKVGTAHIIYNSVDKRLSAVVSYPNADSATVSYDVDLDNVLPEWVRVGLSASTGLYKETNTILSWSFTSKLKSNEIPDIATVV
Chain of Fibroblast growth factor 2 (Homo sapiens) (P09038 whole entry, looked up): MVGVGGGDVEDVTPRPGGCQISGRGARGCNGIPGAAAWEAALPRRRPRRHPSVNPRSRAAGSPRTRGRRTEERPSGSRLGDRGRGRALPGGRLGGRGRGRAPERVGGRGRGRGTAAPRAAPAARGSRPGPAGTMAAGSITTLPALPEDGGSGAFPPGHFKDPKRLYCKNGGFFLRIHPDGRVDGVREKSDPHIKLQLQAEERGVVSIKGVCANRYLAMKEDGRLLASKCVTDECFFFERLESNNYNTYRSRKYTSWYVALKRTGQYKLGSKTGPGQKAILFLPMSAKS
Chain of Focal adhesion kinase 1 (Homo sapiens) (Q05397 whole entry, looked up): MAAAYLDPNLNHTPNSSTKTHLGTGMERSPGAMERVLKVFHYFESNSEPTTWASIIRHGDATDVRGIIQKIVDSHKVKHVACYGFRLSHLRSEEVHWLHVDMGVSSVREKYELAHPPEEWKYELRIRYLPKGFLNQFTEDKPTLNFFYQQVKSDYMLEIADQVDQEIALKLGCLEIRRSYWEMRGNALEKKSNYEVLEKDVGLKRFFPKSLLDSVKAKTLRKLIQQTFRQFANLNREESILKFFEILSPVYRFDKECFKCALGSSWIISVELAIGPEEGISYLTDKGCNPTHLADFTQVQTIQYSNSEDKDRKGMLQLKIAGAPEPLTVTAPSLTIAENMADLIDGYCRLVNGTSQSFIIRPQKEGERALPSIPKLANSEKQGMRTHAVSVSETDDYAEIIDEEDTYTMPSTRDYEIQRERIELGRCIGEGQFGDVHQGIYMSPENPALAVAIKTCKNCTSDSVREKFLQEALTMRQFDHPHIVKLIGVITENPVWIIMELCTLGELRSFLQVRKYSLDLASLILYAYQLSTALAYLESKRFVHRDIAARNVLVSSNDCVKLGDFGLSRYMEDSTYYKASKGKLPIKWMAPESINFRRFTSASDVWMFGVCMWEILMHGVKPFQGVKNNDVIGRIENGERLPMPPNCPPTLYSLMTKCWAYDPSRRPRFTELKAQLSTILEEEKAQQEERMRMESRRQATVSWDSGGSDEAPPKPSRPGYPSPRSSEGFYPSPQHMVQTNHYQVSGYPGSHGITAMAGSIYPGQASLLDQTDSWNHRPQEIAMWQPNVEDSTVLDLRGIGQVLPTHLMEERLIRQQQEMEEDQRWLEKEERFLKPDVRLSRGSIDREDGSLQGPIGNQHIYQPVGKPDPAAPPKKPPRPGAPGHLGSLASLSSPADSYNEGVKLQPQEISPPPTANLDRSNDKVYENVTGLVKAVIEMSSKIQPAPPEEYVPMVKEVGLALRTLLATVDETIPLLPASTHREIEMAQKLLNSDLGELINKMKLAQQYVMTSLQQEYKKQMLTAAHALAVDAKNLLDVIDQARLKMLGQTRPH
Chain of Albumin (Bos taurus) (P02769 whole entry, looked up): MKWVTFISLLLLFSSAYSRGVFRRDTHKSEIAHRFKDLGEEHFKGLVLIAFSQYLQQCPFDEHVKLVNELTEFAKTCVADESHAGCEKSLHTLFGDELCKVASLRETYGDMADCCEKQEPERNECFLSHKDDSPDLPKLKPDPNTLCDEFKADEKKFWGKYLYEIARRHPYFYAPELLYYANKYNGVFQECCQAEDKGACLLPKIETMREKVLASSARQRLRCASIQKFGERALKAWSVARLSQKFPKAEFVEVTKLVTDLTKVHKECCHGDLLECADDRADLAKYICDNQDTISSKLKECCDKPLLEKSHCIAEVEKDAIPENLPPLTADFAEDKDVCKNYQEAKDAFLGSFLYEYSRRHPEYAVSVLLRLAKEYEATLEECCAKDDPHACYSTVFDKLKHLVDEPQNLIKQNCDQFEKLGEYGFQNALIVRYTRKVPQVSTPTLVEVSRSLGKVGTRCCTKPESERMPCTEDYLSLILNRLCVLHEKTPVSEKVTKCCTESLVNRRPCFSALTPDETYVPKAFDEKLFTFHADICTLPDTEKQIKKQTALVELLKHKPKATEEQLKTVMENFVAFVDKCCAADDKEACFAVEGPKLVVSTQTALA
Chain of Luciferin 4-monooxygenase (Photinus pyralis) (P08659 whole entry, looked up): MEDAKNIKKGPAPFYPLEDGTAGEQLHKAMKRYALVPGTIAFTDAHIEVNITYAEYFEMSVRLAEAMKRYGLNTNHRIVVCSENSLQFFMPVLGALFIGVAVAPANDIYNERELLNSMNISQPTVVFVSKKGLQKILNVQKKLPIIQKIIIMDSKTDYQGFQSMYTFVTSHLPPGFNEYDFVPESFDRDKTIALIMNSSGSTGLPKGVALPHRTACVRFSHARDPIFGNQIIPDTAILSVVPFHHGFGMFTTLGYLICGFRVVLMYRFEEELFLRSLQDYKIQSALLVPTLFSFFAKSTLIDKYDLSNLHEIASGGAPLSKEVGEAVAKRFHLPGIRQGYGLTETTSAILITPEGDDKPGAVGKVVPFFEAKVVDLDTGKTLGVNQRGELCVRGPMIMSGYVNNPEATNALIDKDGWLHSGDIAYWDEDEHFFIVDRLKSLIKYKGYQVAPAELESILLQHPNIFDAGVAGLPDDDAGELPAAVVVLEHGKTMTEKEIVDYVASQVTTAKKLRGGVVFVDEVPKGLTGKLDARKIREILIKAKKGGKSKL

For `NC(=O)N1C(=O)C2C(C1=O)C1C=C(CCCO)C2C(C2CC2)N1Cc1cccc(OC(F)(F)F)c1` (stereo not given), the composite z-score in the assay with Albumin (Bos taurus) was 0.858; in assay [2], -0.349; in assay [3], -0.179; in assay [4] it was 0.653; in assay [5], 0.518; in assay [6] it was -0.0171. Further, the composite z-score was 0.588 with Sam68 (KHDRBS1); -0.489 in assay [7]; 0.221 in [8]; 0.589 in assay [9]; 0.469 in assay [10]; -0.0719 in [11]. The composite z-score in [12] was 0.948; in assay [13], 0.173; in assay [14], -0.314; with Lefty1, 0.341; in assay [16], 0.94. Also, the composite Z-score in assay [1] was 0.547 (inactive). The z-score in assay [15] was 0.541; in assay [17] it was -1.4 (inactive).
`C[C@@H]1ON(c2ccc(I)cc2)[C@H](c2ccc(OC(=O)OC(C)(C)C)cc2)[C@H]1C(=O)N1C(=O)OC[C@H]1Cc1ccccc1`: the composite z-score with Albumin (Bos taurus) was 0.578; in [2], -0.0043; in assay [3] it was -0.14; in assay [4] it was 0.574; in [5], 0.527; in [6] it was -0.36. Also, the composite z-score in the assay with Sam68 (KHDRBS1) was 1.15; in assay [7], 0.376; in assay [8] it was 1.09; in assay [9], 0.955; in [10], 1.13; in [11] it was -0.0457. In addition, the composite z-score came out at 0.966 in assay [12]; 0.61 in [13]; 0.255 in assay [14]; 0.445 in the assay with Lefty1; 0.348 in [16]. Further, in [1], the composite Z-score was 0.0054 (inactive). The z-score in [15] is 0.386; in assay [17], -0.695 (inactive).
In the case of `COCCOC(=O)N1C(=O)[C@@]2(c3cc(C#CCCO)ccc31)[C@H](c1ccccc1OCCO)N1[C@H](c3ccccc3)[C@H](c3ccccc3)OC(=O)[C@H]1[C@@H]2C(=O)N1CCCCCCC1`, the composite z-score is 0.86 in the assay with Albumin (Bos taurus); 1.39 in assay [2]; 0.333 in assay [3]; 0.761 in assay [4]; 3.2 in assay [5]; 0.796 in assay [6]. For the same molecule, the composite z-score in the assay with Sam68 (KHDRBS1) was found to be 1.29; in [7], 1.05; in assay [8], 1.11; in assay [9], 1.35; in [10], 1.17; in assay [11] it was 0.624. In addition, the composite z-score in [12] worked out at 0.857; in [13], 1.39; in assay [14], 1.58; in the assay with Lefty1, 1.65; in [16], 1.14. In addition, the composite Z-score in [1] is 0.358 (inactive). The z-score in assay [15] is -0.383; in assay [17], -0.0558 (inactive).
With `Cc1nc2cc(Br)ccc2c(=O)n1Cc1cccc(O)c1`, the composite z-score with Albumin (Bos taurus) was 0.417; in [2], -0.119; in assay [3] it was -0.12; in assay [4], 0.218; in [5], 1.28; in assay [6], 1.09. The composite z-score in the assay on Sam68 (KHDRBS1) is 0.968; in assay [7] it was 1.04; in assay [8], 0.799; in assay [9] it was 0.391; in [10] it was 0.941; in assay [11] it was 0.872. Further, the composite z-score in assay [12] amounted to 0.539; in [13], 1.38; in [14], 1.81; in the assay with Lefty1, 1.22; in [16], 0.334. For the same molecule, the composite Z-score in assay [1] was 0.0614 (inactive). Further, the z-score in assay [15] is 0.287; in assay [17], 6.4 (inactive).
On to `C=C(COC)/C(=C/C[C@H](OC(C)=O)c1cccc(OCCO)c1)c1cnc2ccccc2c1`, for which the composite z-score was 0.497 with Albumin (Bos taurus); 0.0556 in assay [2]; -0.0817 in assay [3]; 0.917 in [4]; 0.109 in assay [5]; 0.267 in [6]. In addition, the composite z-score was 1.24 with Sam68 (KHDRBS1); 1.35 in [7]; 1.05 in [8]; 0.18 in [9]; 1.02 in assay [10]; -0.105 in [11]. Further, the composite z-score in assay [12] came out at 0.246; in [13] it was 1.46; in assay [14] it was 1.57; in the assay with Lefty1 it was 1.53; in [16], 1.14. Moreover, the composite Z-score in assay [1] is 0.0575 (inactive). The z-score is 1.05 in assay [15] and -1.06 (inactive) in assay [17].
